Results from paper PMC10726135, “HNF4α isoforms regulate the circadian balance between carbohydrate and lipid metabolism in the liver”.
Whole data set: some 18,000 sequences, median “log2 normalized intensity” near 0.36, cut for the highest 2% near 7.3. This is one part of a sample in which the highest values are shown more often than they occur.

molecular target: T1, HNF4alpha8 (COS-7 nuclear extract) (Homo sapiens, UniProt P41235-5 1-452); assay: protein-binding microarray; COS-7 nuclear extract on double-stranded Agilent 4x180k PBM; binding buffer, salt, pH and temperature not given in the material; high values mean tight binding; settings: chain copies: 2; label: 3' end of strand 1 on the slide; dsDNA, one strand shown
T1 sequence: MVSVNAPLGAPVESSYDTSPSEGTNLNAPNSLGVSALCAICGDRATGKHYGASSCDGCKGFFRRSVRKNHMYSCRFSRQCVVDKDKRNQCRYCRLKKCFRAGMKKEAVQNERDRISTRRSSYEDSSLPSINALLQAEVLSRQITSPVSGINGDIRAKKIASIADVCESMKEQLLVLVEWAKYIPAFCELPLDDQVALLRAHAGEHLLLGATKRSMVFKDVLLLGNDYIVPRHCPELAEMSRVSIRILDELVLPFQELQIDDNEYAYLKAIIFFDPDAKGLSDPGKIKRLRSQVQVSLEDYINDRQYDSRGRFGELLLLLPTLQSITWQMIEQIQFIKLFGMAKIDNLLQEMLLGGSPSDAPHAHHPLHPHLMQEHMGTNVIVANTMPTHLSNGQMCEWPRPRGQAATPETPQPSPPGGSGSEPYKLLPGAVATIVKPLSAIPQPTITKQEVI
Outline: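 A custom Agilent SurePrint G3 4x180k array, spotted in quadruplicate with ~44,000 test sequences as ~60-nt oligonucleotides made double-stranded, was incubated with nuclear extracts. The extracts came from COS-7 cells transiently transfected by CaPO4 with a human HNF4α isoform expression vector. Bound HNF4α was imaged on an Agilent G2565CA scanner at 2-µm resolution, and the binding signal was taken as Agilent software's background-corrected, normalized gProcessedSignal.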

Sequence | binding signal
AGACATCGACCTTTGTGGGCTTCAGACATTGCCTAGGGAGATTAGAGTATCGGTCGA | 2.32 log2 normalized intensity
ATGGCCAGCCTTTGGACTTTGAACTGCAACGCCTAGGGAGATTAGAGTATCGGTCGA | 10.1 log2 normalized intensity
TCCTGATCTTTGACCTGGAGCATGACCCTTGCCTAGGGAGATTAGAGTATCGGTCGA | 5.6 log2 normalized intensity
AACCCGCCCCCTCCCCCTGCCGGCGGCGCAGCCTAGGGAGATTAGAGTATCGGTCGA | 6.05 log2 normalized intensity
TTTGGGGGTTGGTATTACAAAGCAATCTACGCCTAGGGAGATTAGAGTATCGGTCGA | 0.18 log2 normalized intensity
ATACCCATTCACATGACCTTTGTCCGTTCCGCCTAGGGAGATTAGAGTATCGGTCGA | 7.49 log2 normalized intensity
TTCCCTAAGATTCTGGTCAAAGGTCAATGAGCCTAGGGAGATTAGAGTATCGGTCGA | 8.22 log2 normalized intensity
GAACAGGTCAAAGGTCAGTTTCTTTAAGACGCCTAGGGAGATTAGAGTATCGGTCGA | 7.63 log2 normalized intensity
CAAGAATGCAAAGCCCTGGCTGACCTTTAGGCCTAGGGAGATTAGAGTATCGGTCGA | 5.88 log2 normalized intensity
TACATTGGACAACTGTACTTTGGACTGGGGGCCTAGGGAGATTAGAGTATCGGTCGA | 6.69 log2 normalized intensity
TAAGACTAACCTTTGACCATCCACGGATGCGCCTAGGGAGATTAGAGTATCGGTCGA | 5.5 log2 normalized intensity
GGATATTTGATCAAAGGTCAGCTCTCCTTTGCCTAGGGAGATTAGAGTATCGGTCGA | 5.11 log2 normalized intensity
AAATATTGTCAGTGAGGAATGTGCAAACGGGCCTAGGGAGATTAGAGTATCGGTCGA | 0.32 log2 normalized intensity
CAGATAATTACCTGGACTCTAGAGCCAGACGCCTAGGGAGATTAGAGTATCGGTCGA | 1.75 log2 normalized intensity
GAATTTTGGACAAGGTAACCCCCAACATTCGCCTAGGGAGATTAGAGTATCGGTCGA | 3.79 log2 normalized intensity
GGACTTTGGCCCTCAGCCCAATGTGGTAGGGCCTAGGGAGATTAGAGTATCGGTCGA | 6.09 log2 normalized intensity
CCATGGTAAGAACTACAGTTGACCTTTGAAGCCTAGGGAGATTAGAGTATCGGTCGA | 8.15 log2 normalized intensity
GGAGAGGATGGGGACAAAGGTCAAGAAAGCGCCTAGGGAGATTAGAGTATCGGTCGA | 6.33 log2 normalized intensity
CCGCCCACCCTTTTTTTTCTTTCTTTTCCCGCCTAGGGAGATTAGAGTATCGGTCGA | 1.46 log2 normalized intensity
CAGCAAGCATTAATCCCTGAGCCTGGACCTGCCTAGGGAGATTAGAGTATCGGTCGA | 2.58 log2 normalized intensity
GGGGAGGTGGGAAAAGAAATGTAGTGACAGGCCTAGGGAGATTAGAGTATCGGTCGA | -0.392 log2 normalized intensity
TTGACCTTCGAACCCTTGCCATTTACATCAGCCTAGGGAGATTAGAGTATCGGTCGA | 6.21 log2 normalized intensity

Sequence | binding signal
GCCAGAACTGAGCCCTGGTTTATCTGTTGTGCCTAGGGAGATTAGAGTATCGGTCGA | 0.861 log2 normalized intensity
TATATTCAACCCCCACTTCCTGACTTGGCCGCCTAGGGAGATTAGAGTATCGGTCGA | 3.85 log2 normalized intensity
CAAGGGTCAGTTCATTAAAAAAAAAAAAAAGCCTAGGGAGATTAGAGTATCGGTCGA | 0.208 log2 normalized intensity
CTGAACTTTAAACTGGTGTGTCTTGCCTTTGCCTAGGGAGATTAGAGTATCGGTCGA | 2.42 log2 normalized intensity
AGTTTGGTTTAAAGTTCAAGTCATAACTGGGCCTAGGGAGATTAGAGTATCGGTCGA | 2.53 log2 normalized intensity
CCTTTTATTTTCTTATCTGCCTAGGCATTTGCCTAGGGAGATTAGAGTATCGGTCGA | 1.58 log2 normalized intensity
TGACTACCAGGTTCTGTACTTTGGAACCTGGCCTAGGGAGATTAGAGTATCGGTCGA | 7.01 log2 normalized intensity
GAAACATCCACATGTGGGTCCAAAGAACATGCCTAGGGAGATTAGAGTATCGGTCGA | 3.82 log2 normalized intensity
CATTTTTCTCTCTTGGACTCTTGGACTCCCGCCTAGGGAGATTAGAGTATCGGTCGA | 7.67 log2 normalized intensity
AGAACCTGCCCATGACCTTTGGACTGTGACGCCTAGGGAGATTAGAGTATCGGTCGA | 10.2 log2 normalized intensity
ATTCCAGTGTTTCAAAGGAGTGTCTTTCTCGCCTAGGGAGATTAGAGTATCGGTCGA | 1.51 log2 normalized intensity
CAGAGGCTTCCTCTTTGGTGCAAAGGTCAGGCCTAGGGAGATTAGAGTATCGGTCGA | 7.47 log2 normalized intensity
AACAAAGGTCGGTGGTATGTGTGTGCTTTAGCCTAGGGAGATTAGAGTATCGGTCGA | 2.2 log2 normalized intensity
TAGATAAGAGCTGAGGAAGTGCTGACCTTTGCCTAGGGAGATTAGAGTATCGGTCGA | 6.57 log2 normalized intensity
TGAACTATTGAACCACCAGATAGAGCTTTTGCCTAGGGAGATTAGAGTATCGGTCGA | 0.654 log2 normalized intensity
TGGGCTCCTGCCTTGGAGAAGTGAACTTTGGCCTAGGGAGATTAGAGTATCGGTCGA | 5.62 log2 normalized intensity
ACAAGGAGTCTCCACTATGACCTGTGCTTTGCCTAGGGAGATTAGAGTATCGGTCGA | 2.18 log2 normalized intensity
TTTAGGCAGTTTTTGATCAAGGAGGACTTTGCCTAGGGAGATTAGAGTATCGGTCGA | 4.55 log2 normalized intensity
GATGTTTAGCTATCAGTGTTGACCTCTGGAGCCTAGGGAGATTAGAGTATCGGTCGA | 6.06 log2 normalized intensity
AAAGTCCATATTCTTTGTTTGGATGCCAAAGCCTAGGGAGATTAGAGTATCGGTCGA | 2.25 log2 normalized intensity
GATGTTCTACACTGCTTACCCTGCAGTGTGGCCTAGGGAGATTAGAGTATCGGTCGA | -0.757 log2 normalized intensity
TTGGCTCTTATGTCCCTCCTGACCTTTGGAGCCTAGGGAGATTAGAGTATCGGTCGA | 9.16 log2 normalized intensity

Sequence | binding signal
CCTCGAGGCAACCTTTGACCTGGTACTATGGCCTAGGGAGATTAGAGTATCGGTCGA | 6.8 log2 normalized intensity
CAAAGGTCATAATTTGATCCAGTGTGCAAAGCCTAGGGAGATTAGAGTATCGGTCGA | 4.08 log2 normalized intensity
CCCACAGAGGGGGTTTGTTTTTTGCCCTTTGCCTAGGGAGATTAGAGTATCGGTCGA | 5.27 log2 normalized intensity
CTCTAACCACTTTGAAATAGTGACCTCTGCGCCTAGGGAGATTAGAGTATCGGTCGA | 5.01 log2 normalized intensity
ATACAGAATCAATGCCTGATTCCAAAGTCCGCCTAGGGAGATTAGAGTATCGGTCGA | 6.36 log2 normalized intensity
TGGTATGCTAGAGTACTTGGACTTTAACCTGCCTAGGGAGATTAGAGTATCGGTCGA | 9.56 log2 normalized intensity
CTAGGCTCCAGGGCACTGCCCTTTGGAACCGCCTAGGGAGATTAGAGTATCGGTCGA | 7.42 log2 normalized intensity
TCCTTTTATCTTACATGCCTTATCTGGTTCGCCTAGGGAGATTAGAGTATCGGTCGA | 1.64 log2 normalized intensity
ATTTTGGACTTTGTGCAAATGGAAAATTGTGCCTAGGGAGATTAGAGTATCGGTCGA | 3.52 log2 normalized intensity
CAATAAGCAATACATTGAACTTTGAACACCGCCTAGGGAGATTAGAGTATCGGTCGA | 7.99 log2 normalized intensity
TTGCACTGTGCTTTGTTTACTTAACCTTTGGCCTAGGGAGATTAGAGTATCGGTCGA | 4.5 log2 normalized intensity
GGGGCAGAGTGAGCAGCACTTTTGGAGTTTGCCTAGGGAGATTAGAGTATCGGTCGA | 2.17 log2 normalized intensity
ATTGGCTTGGCTGTGTCCCTTGACCAAAGGGCCTAGGGAGATTAGAGTATCGGTCGA | 2.62 log2 normalized intensity
ATGGGACCTTTGCCCTTCTTGTTAACCTCCGCCTAGGGAGATTAGAGTATCGGTCGA | 4.54 log2 normalized intensity
CCTCTTTGAGTCTGGTGTTCTCTTGGCCAAGCCTAGGGAGATTAGAGTATCGGTCGA | 1.63 log2 normalized intensity
ACTTTGGACCTTTGTGTGTGTGTGTGTGTGGCCTAGGGAGATTAGAGTATCGGTCGA | 3.49 log2 normalized intensity
TTACCCTGCAGTGTGACCTTTGCCTTCTTGGCCTAGGGAGATTAGAGTATCGGTCGA | 8.09 log2 normalized intensity
GAACAGCAAGACTTTGGCCCTGCAGACTTTGCCTAGGGAGATTAGAGTATCGGTCGA | 3.02 log2 normalized intensity
GCAGTTTTTGATCAAGGAGGACTTTGGAATGCCTAGGGAGATTAGAGTATCGGTCGA | 7.54 log2 normalized intensity
GAGAGAAAAAATCAGAGAGCAAAGGTGATCGCCTAGGGAGATTAGAGTATCGGTCGA | 2.63 log2 normalized intensity
CCCCTTCTTAACATCAGAAGTTGGACTTTGGCCTAGGGAGATTAGAGTATCGGTCGA | 8.31 log2 normalized intensity
CAACTCCAAAGTCCAAAGTCCAGTCTTATCGCCTAGGGAGATTAGAGTATCGGTCGA | 8.47 log2 normalized intensity

Sequence | binding signal
TCCTCTATCTTCAAAGCCAGCAACGGTGAGGCCTAGGGAGATTAGAGTATCGGTCGA | 0.0395 log2 normalized intensity
AGCCTCTATGTCAGGCCATTTCACCTTTGCGCCTAGGGAGATTAGAGTATCGGTCGA | 4.57 log2 normalized intensity
TTCATTGCACTTTGCCCTCTCTTCAGCACCGCCTAGGGAGATTAGAGTATCGGTCGA | 6.34 log2 normalized intensity
AACATCATAGAGTGTACTTATGCAGACCTGGCCTAGGGAGATTAGAGTATCGGTCGA | 0.968 log2 normalized intensity
TGCACTTTGCCCTCTCTTCAGCACCTTTTAGCCTAGGGAGATTAGAGTATCGGTCGA | 5.26 log2 normalized intensity
GTACCTTGACCTTCTCTGTTAACCCTTTGCGCCTAGGGAGATTAGAGTATCGGTCGA | 4.52 log2 normalized intensity
AGATAGGACAGTGGTCTTTATGACTTGGGTGCCTAGGGAGATTAGAGTATCGGTCGA | 1.4 log2 normalized intensity
GTCATAATTTGATCCAGTGTGCAAATGTGTGCCTAGGGAGATTAGAGTATCGGTCGA | 2.05 log2 normalized intensity
ACTTCTGAGTTTTATCAGCTTCCCTGAGATGCCTAGGGAGATTAGAGTATCGGTCGA | -0.495 log2 normalized intensity
CCGCGGCGGGCCCTCGACCTTTGCCCTCCAGCCTAGGGAGATTAGAGTATCGGTCGA | 9.76 log2 normalized intensity
TGCACATTCCCTCCAGCAGGGGATGCCCTTGCCTAGGGAGATTAGAGTATCGGTCGA | 2.84 log2 normalized intensity
AAGGGTCAATGTGATCAGGTGTGGGCATTAGCCTAGGGAGATTAGAGTATCGGTCGA | 1.3 log2 normalized intensity
GGTCAATGTGCACATTCGAAGTTTTGCTCCGCCTAGGGAGATTAGAGTATCGGTCGA | 1.65 log2 normalized intensity
ACCTCTCTGATGCCATGATAAGCAGTGTGGGCCTAGGGAGATTAGAGTATCGGTCGA | 0.716 log2 normalized intensity
TACCTTTCCTGCATTAACATCAACATGGACGCCTAGGGAGATTAGAGTATCGGTCGA | 2.03 log2 normalized intensity
AATGACCTTTGTCCAGCTGTGCCGAGCCTGGCCTAGGGAGATTAGAGTATCGGTCGA | 4.91 log2 normalized intensity
TAAGATACGAAGGGTTTAAAGGGCAGAAGAGCCTAGGGAGATTAGAGTATCGGTCGA | 2.39 log2 normalized intensity
CTACTACTTGACCTTTGAAACATATCCAGAGCCTAGGGAGATTAGAGTATCGGTCGA | 6.31 log2 normalized intensity
ACCACTTTGAAATAGTGACCTCTGCTGGCCGCCTAGGGAGATTAGAGTATCGGTCGA | 3.43 log2 normalized intensity
